Test results reported in PubChem BioAssay AID1159580 (chemical genetic matrix, 2015).
The campaign covered roughly 5,500 compounds. About 2,000 (36%) were called active. Roughly 18% stayed inconclusive and do not appear here. No stated cut-off is given here; in the data, active means normalized growth mostly below about 0.91 (no sharp cut-off); inconclusive means no clear call, values can overlap the other calls; inactive means mostly above about 0.92. Some of the results follow.

Assay: chemical genetic growth profiling, strain panel (AID 1159580);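 further: tested at 20 µM; growth read once vehicle control cultures reached saturation at 30 °C; 1 = growth at the plate median or of vehicle wells; lower values mean less growth of the strain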
Settings: growth OD

Measured: normalized growth

CC(=O)O[C@]1(C(C)=O)CCC2C3C=C(C)C4=CC(=O)CCC4(C)C3CCC21C (stereo partly specified)
active: S. cerevisiae deletion strains, locus YKL085W, strain MDH1 (second series), hits give low values 0.908 | S. cerevisiae deletion strains, locus YKL085W, strain MDH1, hits give low values 0.908 | S. cerevisiae deletion strains, locus YKR001C, strain vps1, hits give low values 0.81 | S. cerevisiae deletion strains, locus YLL001W, strain dnm1, hits give low values 0.886 | S. cerevisiae deletion strains, locus YLR027C, strain aat2, hits give low values 0.919 | S. cerevisiae deletion strains, locus YLR262C, strain YPT6 (second series), hits give low values 0.699 | S. cerevisiae deletion strains, locus YLR320W, strain mms22, hits give low values 0.864 | S. cerevisiae deletion strains, locus YLR342W, strain FKS1 (second series), hits give low values 0.759 | S. cerevisiae deletion strains, locus YLR342W, strain FKS1, hits give low values 0.768 | S. cerevisiae deletion strains, locus YLR418C, strain cdc73, hits give low values 0.627 | S. cerevisiae deletion strains, locus YML120C, strain ndi1, hits give low values 0.906 | S. cerevisiae deletion strains, locus YMR223W, strain ubp8, hits give low values 0.888 | S. cerevisiae deletion strains, locus YNL071W, strain lat1, hits give low values 0.822 | S. cerevisiae deletion strains, locus YNL233W, strain BNI4, hits give low values 0.862 | S. cerevisiae deletion strains, locus YNL307C, strain MCK1, hits give low values 0.714 | S. cerevisiae deletion strains, locus YOR184W, strain ser1, hits give low values 0.746 | S. cerevisiae deletion strains, locus YOR270C, strain vph1, hits give low values 0.718 | S. cerevisiae deletion strains, locus YPL078C, strain atp4, hits give low values 0.855 | S. cerevisiae deletion strains, strain wtn01, hits give low values 0.881 | S. cerevisiae strains, strain wild type, hits give low values 0.88
inactive: S. cerevisiae deletion strains, locus YKL009W, strain mrt4, hits give low values 0.963 | S. cerevisiae deletion strains, locus YKL068W, hits give low values 0.98 | S. cerevisiae deletion strains, locus YKL160W, strain elf1, hits give low values 0.955 | S. cerevisiae deletion strains, locus YKL190W, strain CNB1, hits give low values 0.93 | S. cerevisiae deletion strains, locus YKR026C, strain gcn3, hits give low values 0.976 | S. cerevisiae deletion strains, locus YKR091W, strain srl3, hits give low values 0.96 | S. cerevisiae deletion strains, locus YLL026W, hits give low values 0.941 | S. cerevisiae deletion strains, locus YLL041C, strain sdh2, hits give low values 0.969 | S. cerevisiae deletion strains, locus YLR039C, strain RIC1, hits give low values 0.859 | S. cerevisiae deletion strains, locus YLR058C, strain SHM2, hits give low values 0.988 | S. cerevisiae deletion strains, locus YLR102C, strain apc9, hits give low values 0.979 | S. cerevisiae deletion strains, locus YLR113W, strain HOG1, hits give low values 0.949 | S. cerevisiae deletion strains, locus YLR221C, strain rsa3, hits give low values 0.957 | S. cerevisiae deletion strains, locus YLR258W, strain gsy2, hits give low values 0.956 | S. cerevisiae deletion strains, locus YLR262C, strain YPT6, hits give low values 0.859 | S. cerevisiae deletion strains, locus YLR268W, strain sec22, hits give low values 0.913 | S. cerevisiae deletion strains, locus YLR330W, strain CHS5, hits give low values 0.964 | S. cerevisiae deletion strains, locus YLR357W, strain rsc2, hits give low values 0.953 | S. cerevisiae deletion strains, locus YLR370C, strain arc18, hits give low values 0.96 | S. cerevisiae deletion strains, locus YLR371W, strain rom2, hits give low values 0.984 | S. cerevisiae deletion strains, locus YLR384C, strain iki3, hits give low values 0.964 | S. cerevisiae deletion strains, locus YML016C, strain PPZ1, hits give low values 0.992 | S. cerevisiae deletion strains, locus YML032C, strain rad52, hits give low values 0.96 | S. cerevisiae deletion strains, locus YML124C, strain tub3, hits give low values 0.976 | S. cerevisiae deletion strains, locus YMR058W, strain fet3, hits give low values 0.913 | S. cerevisiae deletion strains, locus YMR078C, strain ctf18, hits give low values 0.961 | S. cerevisiae deletion strains, locus YMR125W, strain sto1, hits give low values 0.995 | S. cerevisiae deletion strains, locus YMR129W, hits give low values 0.967 | S. cerevisiae deletion strains, locus YMR205C, strain PFK2, hits give low values 0.888 | S. cerevisiae deletion strains, locus YMR231W, strain pep5, hits give low values 0.967 | S. cerevisiae deletion strains, locus YMR263W, strain SAP30, hits give low values 0.922 | S. cerevisiae deletion strains, locus YMR307W, strain GAS1, hits give low values 0.817 | S. cerevisiae deletion strains, locus YNL067W, strain RPL9B, hits give low values 0.914 | S. cerevisiae deletion strains, locus YNL128W, strain TEP1, hits give low values 0.98 | S. cerevisiae deletion strains, locus YNL153C, strain GIM3, hits give low values 0.929 | S. cerevisiae deletion strains, locus YNL183C, strain NPR1, hits give low values 0.939 | S. cerevisiae deletion strains, locus YNL209W, strain ssb2, hits give low values 0.985 | S. cerevisiae deletion strains, locus YNL248C, strain rpa49, hits give low values 0.958 | S. cerevisiae deletion strains, locus YNL250W, strain rad50, hits give low values 0.938 | S. cerevisiae deletion strains, locus YNL271C, strain bni1, hits give low values 0.949 | S. cerevisiae deletion strains, locus YNL298W, strain CLA4, hits give low values 0.966 | S. cerevisiae deletion strains, locus YNL322C, strain KRE1 (second series), hits give low values 0.972 | S. cerevisiae deletion strains, locus YNL322C, strain KRE1, hits give low values 0.983 | S. cerevisiae deletion strains, locus YNR049C, strain mso1, hits give low values 0.958 | S. cerevisiae deletion strains, locus YNR052C, strain pop2, hits give low values 0.99 | S. cerevisiae deletion strains, locus YOL006C, strain TOP1, hits give low values 0.85 | S. cerevisiae deletion strains, locus YOL012C, strain htz1 0.402 | S. cerevisiae deletion strains, locus YOL147C, strain pex11, hits give low values 0.981 | S. cerevisiae deletion strains, locus YOR001W, strain rrp6, hits give low values 0.947 | S. cerevisiae deletion strains, locus YOR061W, strain CKA2, hits give low values 0.977 | S. cerevisiae deletion strains, locus YOR069W, strain VPS5, hits give low values 0.998 | S. cerevisiae deletion strains, locus YOR070C, strain gyp1, hits give low values 0.967 | S. cerevisiae deletion strains, locus YOR080W, strain dia2, hits give low values 0.953 | S. cerevisiae deletion strains, locus YOR083W, strain WHI5, hits give low values 0.9 | S. cerevisiae deletion strains, locus YOR106W, strain vam3, hits give low values 0.877 | S. cerevisiae deletion strains, locus YOR136W, strain idh2, hits give low values 0.971 | S. cerevisiae deletion strains, locus YOR144C, strain elg1, hits give low values 0.985 | S. cerevisiae deletion strains, locus YOR231W, strain MKK1, hits give low values 0.961 | S. cerevisiae deletion strains, locus YOR265W, strain rbl2, hits give low values 0.954 | S. cerevisiae deletion strains, locus YOR290C, strain snf2, hits give low values 0.969 | S. cerevisiae deletion strains, locus YOR316C, strain cot1, hits give low values 0.979 | S. cerevisiae deletion strains, locus YPL051W, strain arl3, hits give low values 0.922 | S. cerevisiae deletion strains, locus YPL055C, strain LGE1, hits give low values 0.828 | S. cerevisiae deletion strains, locus YPL106C, strain sse1, hits give low values 1.05 | S. cerevisiae deletion strains, locus YPL240C, strain hsp82, hits give low values 0.963 | S. cerevisiae deletion strains, locus YPL241C, strain CIN2, hits give low values 0.982 | S. cerevisiae deletion strains, locus YPL256C, strain CLN2, hits give low values 0.915 | S. cerevisiae deletion strains, locus YPR119W, strain clb2, hits give low values 0.983 | S. cerevisiae deletion strains, locus YPR141C, strain kar3, hits give low values 0.972 | S. cerevisiae deletion strains, locus YPR163C, strain tif3, hits give low values 0.983 | S. cerevisiae deletion strains, locus YPR167C, strain met16, hits give low values 0.977
